Measurements: ChEMBL document CHEMBL1961873, “Compounds: GSK PKIS; Assays: Nanosyn kinase panel” (2012)

Key:
[1] = molecular target: Leukocyte tyrosine kinase receptor (Homo sapiens) (UniProt P29376); details: at 1 µM;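 note: each value is the mean inhibition of LTK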
[2] = molecular target: Tyrosine-protein kinase Lyn (Homo sapiens) (UniProt P07948); details: at 0.1 µM
[3] = molecular target: Tyrosine-protein kinase Lyn (Homo sapiens) (UniProt P07948); details: at 1 µM
[4] = molecular target: Tyrosine-protein kinase Lyn (Homo sapiens) (UniProt P07948); details: at 0.1 µM; remark: listed apart in the source
[5] = molecular target: Tyrosine-protein kinase Lyn (Homo sapiens) (UniProt P07948); details: at 1 µM; remark: listed apart in the source
[6] = molecular target: T1, Tyrosine-protein kinase Mer (Homo sapiens) (UniProt Q12866); details: at 0.1 µM
T1 sequence (whole entry): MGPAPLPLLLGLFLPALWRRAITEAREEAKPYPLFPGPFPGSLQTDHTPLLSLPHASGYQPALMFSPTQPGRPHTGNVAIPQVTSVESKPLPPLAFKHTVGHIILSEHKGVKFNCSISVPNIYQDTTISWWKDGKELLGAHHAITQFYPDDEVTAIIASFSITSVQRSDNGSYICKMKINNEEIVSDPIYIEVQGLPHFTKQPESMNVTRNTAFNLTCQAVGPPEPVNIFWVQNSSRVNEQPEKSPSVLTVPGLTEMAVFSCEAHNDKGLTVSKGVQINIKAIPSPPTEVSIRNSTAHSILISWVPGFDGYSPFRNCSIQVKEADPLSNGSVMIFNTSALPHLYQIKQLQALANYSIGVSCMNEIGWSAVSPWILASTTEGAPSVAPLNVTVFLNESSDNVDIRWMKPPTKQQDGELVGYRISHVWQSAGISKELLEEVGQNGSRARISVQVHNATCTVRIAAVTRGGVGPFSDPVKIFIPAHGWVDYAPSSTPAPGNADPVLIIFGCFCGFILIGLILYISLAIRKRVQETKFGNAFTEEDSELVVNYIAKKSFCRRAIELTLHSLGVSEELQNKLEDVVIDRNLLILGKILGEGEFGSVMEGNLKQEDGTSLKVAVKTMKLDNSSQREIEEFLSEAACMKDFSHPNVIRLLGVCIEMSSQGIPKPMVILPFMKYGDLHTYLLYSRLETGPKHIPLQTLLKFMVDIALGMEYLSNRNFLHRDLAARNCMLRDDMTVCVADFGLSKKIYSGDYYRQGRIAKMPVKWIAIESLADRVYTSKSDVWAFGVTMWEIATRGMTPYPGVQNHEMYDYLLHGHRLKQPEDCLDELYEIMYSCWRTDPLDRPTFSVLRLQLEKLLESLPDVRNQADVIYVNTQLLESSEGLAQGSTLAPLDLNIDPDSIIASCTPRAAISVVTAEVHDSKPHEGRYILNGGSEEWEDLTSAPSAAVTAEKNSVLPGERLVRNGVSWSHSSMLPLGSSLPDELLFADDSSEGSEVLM

[7] = molecular target: T1, Tyrosine-protein kinase Mer (Homo sapiens); details: at 1 µM
[8] = molecular target: Hepatocyte growth factor receptor (Homo sapiens) (UniProt P08581); details: at 0.1 µM
[9] = molecular target: Hepatocyte growth factor receptor (Homo sapiens) (UniProt P08581); details: at 1 µM
[10] = molecular target: T2, Muscle, skeletal receptor tyrosine-protein kinase (Homo sapiens) (UniProt O15146); details: at 0.1 µM
T2 sequence (whole entry): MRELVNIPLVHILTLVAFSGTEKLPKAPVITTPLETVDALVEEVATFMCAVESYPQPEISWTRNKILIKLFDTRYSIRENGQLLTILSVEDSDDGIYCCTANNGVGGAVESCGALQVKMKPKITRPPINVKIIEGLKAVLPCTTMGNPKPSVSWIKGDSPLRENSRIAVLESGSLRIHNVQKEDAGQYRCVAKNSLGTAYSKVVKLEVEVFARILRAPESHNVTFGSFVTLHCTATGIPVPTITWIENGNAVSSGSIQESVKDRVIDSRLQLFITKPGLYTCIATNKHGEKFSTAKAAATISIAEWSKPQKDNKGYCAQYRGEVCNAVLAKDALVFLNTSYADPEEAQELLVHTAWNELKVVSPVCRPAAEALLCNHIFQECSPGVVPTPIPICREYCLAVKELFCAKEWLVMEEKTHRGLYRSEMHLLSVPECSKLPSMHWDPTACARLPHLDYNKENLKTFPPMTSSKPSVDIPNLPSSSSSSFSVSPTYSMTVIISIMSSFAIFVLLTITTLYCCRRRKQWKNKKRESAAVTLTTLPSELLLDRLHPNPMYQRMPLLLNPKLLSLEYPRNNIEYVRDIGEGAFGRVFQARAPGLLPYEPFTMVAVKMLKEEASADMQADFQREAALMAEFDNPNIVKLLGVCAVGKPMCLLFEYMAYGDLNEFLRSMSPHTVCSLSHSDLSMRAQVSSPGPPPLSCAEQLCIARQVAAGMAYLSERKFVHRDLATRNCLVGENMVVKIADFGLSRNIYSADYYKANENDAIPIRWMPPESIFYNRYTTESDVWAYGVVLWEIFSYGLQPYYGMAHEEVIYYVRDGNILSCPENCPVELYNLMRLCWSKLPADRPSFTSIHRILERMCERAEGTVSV

[11] = molecular target: T2, Muscle, skeletal receptor tyrosine-protein kinase (Homo sapiens); details: at 1 µM
[12] = molecular target: Platelet-derived growth factor receptor alpha (Homo sapiens) (UniProt P16234); details: at 0.1 µM
[13] = molecular target: Platelet-derived growth factor receptor alpha (Homo sapiens) (UniProt P16234); details: at 1 µM
[14] = test system: Platelet-derived growth factor receptor alpha (Homo sapiens), P16234 [D842V]; details: at 0.1 µM
[15] = test system: Platelet-derived growth factor receptor alpha (Homo sapiens), P16234 [D842V]; details: at 1 µM
[16] = test system: Platelet-derived growth factor receptor alpha (Homo sapiens), P16234 [T674I]; details: at 0.1 µM
[17] = test system: Platelet-derived growth factor receptor alpha (Homo sapiens), P16234 [T674I]; details: at 1 µM
[18] = test system: Platelet-derived growth factor receptor alpha (Homo sapiens), P16234 [V561D]; details: at 0.1 µM
[19] = test system: Platelet-derived growth factor receptor alpha (Homo sapiens), P16234 [V561D]; details: at 1 µM
[20] = molecular target: Platelet-derived growth factor receptor beta (Homo sapiens) (UniProt P09619); details: at 0.1 µM;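 note: reported value is the mean percent inhibition of the kinase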
Chain of Platelet-derived growth factor receptor beta (Homo sapiens) (P09619 whole entry): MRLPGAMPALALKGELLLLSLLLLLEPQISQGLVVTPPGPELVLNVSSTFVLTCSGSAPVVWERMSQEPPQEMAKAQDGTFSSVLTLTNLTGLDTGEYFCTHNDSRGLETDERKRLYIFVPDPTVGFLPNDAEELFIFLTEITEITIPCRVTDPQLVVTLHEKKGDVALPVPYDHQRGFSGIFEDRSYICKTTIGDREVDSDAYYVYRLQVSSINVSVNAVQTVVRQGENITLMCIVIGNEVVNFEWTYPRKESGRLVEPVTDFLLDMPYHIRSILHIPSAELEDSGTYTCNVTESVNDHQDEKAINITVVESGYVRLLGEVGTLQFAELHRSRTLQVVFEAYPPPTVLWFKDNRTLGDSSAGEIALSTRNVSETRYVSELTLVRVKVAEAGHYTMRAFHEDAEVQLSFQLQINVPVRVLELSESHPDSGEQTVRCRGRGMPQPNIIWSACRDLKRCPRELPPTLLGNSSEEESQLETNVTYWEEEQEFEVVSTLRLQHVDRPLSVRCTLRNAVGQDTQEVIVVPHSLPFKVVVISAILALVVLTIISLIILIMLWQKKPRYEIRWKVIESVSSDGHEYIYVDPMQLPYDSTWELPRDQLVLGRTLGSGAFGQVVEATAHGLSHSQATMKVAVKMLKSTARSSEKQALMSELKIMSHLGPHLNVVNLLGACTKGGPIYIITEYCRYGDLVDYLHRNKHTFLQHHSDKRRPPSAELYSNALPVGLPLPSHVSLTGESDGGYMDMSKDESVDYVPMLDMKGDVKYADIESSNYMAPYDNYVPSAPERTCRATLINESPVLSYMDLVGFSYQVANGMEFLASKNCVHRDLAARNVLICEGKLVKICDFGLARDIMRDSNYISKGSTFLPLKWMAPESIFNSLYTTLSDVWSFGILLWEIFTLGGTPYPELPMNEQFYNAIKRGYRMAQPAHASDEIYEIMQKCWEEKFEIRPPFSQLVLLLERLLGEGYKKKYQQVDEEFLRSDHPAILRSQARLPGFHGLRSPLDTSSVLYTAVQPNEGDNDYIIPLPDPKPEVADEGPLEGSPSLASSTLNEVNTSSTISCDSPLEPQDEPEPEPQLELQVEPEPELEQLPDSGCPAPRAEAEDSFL

Chain of Leukocyte tyrosine kinase receptor (Homo sapiens) (P29376 whole entry): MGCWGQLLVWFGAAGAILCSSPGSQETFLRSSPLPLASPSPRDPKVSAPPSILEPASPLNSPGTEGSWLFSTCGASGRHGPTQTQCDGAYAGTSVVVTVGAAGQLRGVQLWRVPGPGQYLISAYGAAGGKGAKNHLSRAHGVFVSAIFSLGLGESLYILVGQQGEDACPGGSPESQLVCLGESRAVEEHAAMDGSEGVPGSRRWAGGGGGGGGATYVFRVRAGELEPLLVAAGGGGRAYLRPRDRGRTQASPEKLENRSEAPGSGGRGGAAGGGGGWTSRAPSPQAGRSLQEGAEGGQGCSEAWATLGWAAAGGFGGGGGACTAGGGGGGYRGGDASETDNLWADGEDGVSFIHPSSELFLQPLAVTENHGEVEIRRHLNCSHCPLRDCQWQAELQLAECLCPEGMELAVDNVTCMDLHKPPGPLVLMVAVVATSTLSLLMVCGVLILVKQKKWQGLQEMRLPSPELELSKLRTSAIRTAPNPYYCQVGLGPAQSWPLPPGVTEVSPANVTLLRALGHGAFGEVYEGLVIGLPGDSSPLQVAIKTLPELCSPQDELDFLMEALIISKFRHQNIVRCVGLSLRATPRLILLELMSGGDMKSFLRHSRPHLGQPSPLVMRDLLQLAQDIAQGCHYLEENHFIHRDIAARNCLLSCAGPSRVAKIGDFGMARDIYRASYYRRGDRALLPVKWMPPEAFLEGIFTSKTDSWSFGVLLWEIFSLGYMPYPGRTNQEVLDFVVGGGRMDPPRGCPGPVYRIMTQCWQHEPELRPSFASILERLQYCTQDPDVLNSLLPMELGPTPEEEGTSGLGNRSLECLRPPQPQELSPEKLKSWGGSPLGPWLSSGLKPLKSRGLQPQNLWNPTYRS
Chain of Platelet-derived growth factor receptor alpha (Homo sapiens) (P16234 whole entry): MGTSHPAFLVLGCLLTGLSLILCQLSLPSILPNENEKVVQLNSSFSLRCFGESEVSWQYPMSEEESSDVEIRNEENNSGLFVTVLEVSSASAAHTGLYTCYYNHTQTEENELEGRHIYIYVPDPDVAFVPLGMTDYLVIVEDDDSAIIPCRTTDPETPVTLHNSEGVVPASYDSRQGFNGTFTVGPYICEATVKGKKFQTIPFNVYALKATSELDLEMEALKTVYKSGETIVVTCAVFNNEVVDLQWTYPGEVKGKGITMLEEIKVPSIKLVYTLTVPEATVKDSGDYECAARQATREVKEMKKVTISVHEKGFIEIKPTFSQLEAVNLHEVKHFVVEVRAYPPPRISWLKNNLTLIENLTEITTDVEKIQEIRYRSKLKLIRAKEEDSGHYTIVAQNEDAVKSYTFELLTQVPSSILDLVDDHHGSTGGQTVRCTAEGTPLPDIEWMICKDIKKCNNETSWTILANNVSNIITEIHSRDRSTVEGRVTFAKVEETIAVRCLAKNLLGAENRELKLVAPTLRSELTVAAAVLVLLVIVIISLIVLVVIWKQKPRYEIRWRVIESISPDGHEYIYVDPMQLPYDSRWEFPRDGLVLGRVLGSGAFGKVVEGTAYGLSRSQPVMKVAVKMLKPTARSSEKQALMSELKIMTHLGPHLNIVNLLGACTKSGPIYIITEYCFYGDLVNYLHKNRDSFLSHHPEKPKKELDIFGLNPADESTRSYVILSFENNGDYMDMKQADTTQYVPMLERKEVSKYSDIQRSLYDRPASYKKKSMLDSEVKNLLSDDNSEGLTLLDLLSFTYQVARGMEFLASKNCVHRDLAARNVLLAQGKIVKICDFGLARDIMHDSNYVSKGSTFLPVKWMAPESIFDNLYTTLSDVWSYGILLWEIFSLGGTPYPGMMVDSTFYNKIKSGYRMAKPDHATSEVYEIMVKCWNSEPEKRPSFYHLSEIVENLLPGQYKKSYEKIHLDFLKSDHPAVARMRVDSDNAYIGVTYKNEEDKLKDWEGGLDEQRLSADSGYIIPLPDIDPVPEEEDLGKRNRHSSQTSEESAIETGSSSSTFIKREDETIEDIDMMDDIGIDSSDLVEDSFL
Chain of Platelet-derived growth factor receptor alpha (Homo sapiens), P16234 [V561D] (P16234 whole entry V561D): as the sequence (P16234 whole entry) above, with V561D counted along it
Chain of Tyrosine-protein kinase Lyn (Homo sapiens) (P07948 2-512 limits assumed): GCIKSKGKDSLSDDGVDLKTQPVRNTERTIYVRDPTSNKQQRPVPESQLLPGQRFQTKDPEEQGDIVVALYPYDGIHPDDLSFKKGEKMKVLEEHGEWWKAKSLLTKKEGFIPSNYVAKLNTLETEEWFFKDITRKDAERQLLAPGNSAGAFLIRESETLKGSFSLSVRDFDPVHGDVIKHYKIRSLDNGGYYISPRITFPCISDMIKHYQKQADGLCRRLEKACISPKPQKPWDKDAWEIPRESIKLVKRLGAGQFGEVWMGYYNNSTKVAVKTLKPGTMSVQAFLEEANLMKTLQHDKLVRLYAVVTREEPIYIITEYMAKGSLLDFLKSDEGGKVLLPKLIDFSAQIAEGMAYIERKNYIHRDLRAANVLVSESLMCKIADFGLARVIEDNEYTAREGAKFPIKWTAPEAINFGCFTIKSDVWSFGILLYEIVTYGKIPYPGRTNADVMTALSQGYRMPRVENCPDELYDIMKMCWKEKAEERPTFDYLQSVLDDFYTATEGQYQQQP

| Structure (SMILES) | inhibition [1] [%] | inhibition [2] [%] | inhibition [3] [%] | inhibition [4] [%] | inhibition [5] [%] | inhibition [6] [%] | inhibition [7] [%] | inhibition [8] [%] | inhibition [9] [%] | inhibition [10] [%] | inhibition [11] [%] | inhibition [12] [%] | inhibition [13] [%] | inhibition [14] [%] | inhibition [15] [%] | inhibition [16] [%] | inhibition [17] [%] | inhibition [18] [%] | inhibition [19] [%] | inhibition [20] [%] |
| --- | --- | --- | --- | --- | --- | --- | --- | --- | --- | --- | --- | --- | --- | --- | --- | --- | --- | --- | --- | --- |
| N#Cc1c(NC(=O)c2ccccc2F)sc2c1CCCC2 | -0.82 | -0.87 | 0.22 | -0.31 | 0.82 | -1.5 | 0.64 | 10.5 | 4.86 | 1.84 | 1.48 | 1.47 | 5.27 | 1.43 | 3.35 | 1.66 | 4.03 | 2.72 | 3.24 | 1.07 |
| Cc1ccc2c(-c3ccnc(Nc4ccc5c(c4)OCCO5)n3)c(-c3ccc(C(F)(F)F)cc3)nn2n1 | 1.95 | 2.2 | 6.17 | 1.57 | 4.82 | -0.17 | 0.27 | 6.93 | 1.74 | -0.62 | -5.36 | 3.02 | 9.11 | 2.16 | 3.64 | 2.93 | 2.96 | 1.97 | 4.53 | 2.08 |
| [O-][S+]1CCN(Cc2ccc(-c3ccc4ncnc(Nc5ccc(OCc6ccccc6)c(Cl)c5)c4c3)o2)CC1 | 7.75 | 1.18 | 6.07 | -1.3 | 3.42 | 7.08 | 48.2 | 3.11 | 5.04 | 1.43 | 1.01 | 6.03 | 11.8 | 0.45 | 1.95 | 3.64 | 7.9 | 3.07 | 6.09 | 3.07 |
| COc1cc(Nc2nccc(-c3cnn4ncccc34)n2)cc(OC)c1 | 34.1 | 3.81 | 29.3 | 2.46 | 23.6 | 1.07 | 16.6 | 4.01 | 14.4 | 6.23 | 42.5 | 19.5 | 61.9 | 12.6 | 60.8 | 29 | 91.9 | 37.5 | 75.2 | 40.2 |
| COc1cccc(-n2nc(C)c3c(N/N=C(\C)c4ccncc4)ncnc32)c1 | 1.76 | 1.67 | 2.24 | 2.02 | 1.38 | 1.59 | -0.09 | -1.53 | -2.4 | 0.43 | 0.36 | 1.29 | 7.93 | -0.18 | 1.8 | 1.42 | 4.43 | 0.1 | 0.01 | 3.11 |
| COc1ccc(-c2nn3ncccc3c2-c2ccnc(Nc3cccc(C(F)(F)F)c3)n2)cc1 | 2.59 | 4.45 | 12.7 | 3.78 | 10.3 | 1.45 | 3.23 | 6.61 | 12.1 | 2.37 | 1.14 | 1 | 5.9 | 1.64 | 3.19 | 2.26 | 5.13 | 1.12 | 5.31 | -0.23 |
| Cc1cc(O)cc(C)c1/C=C/c1cncc(C(=O)N(C)C)c1 | 3.38 | 4.08 | 7.54 | 3.61 | 6.35 | 1.7 | 8.23 | 1.87 | 10.9 | 8.6 | 8.5 | 11.8 | 13.3 | 3.51 | 3.16 | 8.15 | 1.18 | 1.47 | 5.39 | 5.76 |
| ON=C1CCc2cc(-c3nc(C4CCNCC4)[nH]c3-c3ccncc3)ccc21 | 1.88 | 0.17 | 2.43 | -0.33 | 0.99 | -0.13 | 2.76 | 0.32 | 4.34 | -1.09 | 1.9 | 2.97 | 10.5 | 2.44 | 6.66 | 1 | 0.52 | 1.54 | 6.14 | 4.22 |
| CN1CCN(C(=O)c2ccc(NC(=O)Nc3ccc(N(C)c4ccnc(Nc5ccc(CS(C)(=O)=O)cc5)n4)cc3)cc2)CC1 | 10.7 | 2.45 | 19.7 | 1.67 | 18.1 | 12.8 | 52.3 | 45.6 | 77.4 | 5.5 | 38.9 | 59.9 | 77.5 | 7.23 | 46.1 | 67.2 | 85.5 | 75.2 | 94.1 | 60.3 |
| Cc1nc(-c2ccccc2)n2nc(NCCCN3CCOCC3)ncc12 | 2.41 | 2.4 | 2.59 | 2.14 | 2.72 | 4.66 | 5.5 | 2.77 | 0.32 | 1.84 | 5.56 | 3.35 | 9.81 | 0.64 | 6.14 | 3 | 5.5 | 2.27 | 3.3 | 1.99 |
| COC(=O)Nc1nc2cc(Oc3ccc(NC(=O)Nc4cccc(Br)c4)cc3)ccc2[nH]1 | 3.57 | 9.62 | 15.2 | 7.97 | 13.8 | 1.37 | 3.46 | 3.78 | 6.03 | 22.3 | 49.3 | 75.2 | 87.4 | 5.64 | 13.8 | 83.8 | 98.1 | 84 | 94.6 | 17.4 |
| FC(F)(F)c1ccc(-c2nn3ncccc3c2-c2ccnc(Nc3ccc4c(c3)OCCO4)n2)cc1 | 3.42 | 6.84 | 37.1 | 4.96 | 30.8 | 7.37 | 8.55 | 5.94 | 12.1 | 7.57 | 15 | 9.5 | 19.5 | 1.06 | 5.73 | – | 5.8 | 6.7 | 11.7 | 9.78 |
| Cc1cc(-c2ccccn2)cc(C)c1/C=C/c1cncc(-c2nn[nH]n2)c1 | 4.93 | 3.33 | 14 | 0.35 | 9.56 | -0.39 | 3.73 | 2.88 | 4.32 | 3.02 | 5.02 | 4.62 | 15.4 | -0.56 | 2.51 | 4.3 | 8.72 | 3.13 | 7.97 | 4.53 |
| COc1ccc2ncnc(Nc3ccc(OCc4ccccc4)cc3)c2c1 | -0.07 | 2.3 | 6.36 | 1.2 | 4.75 | 2.16 | 12.9 | -2.88 | 2.39 | 1.31 | 1.74 | 4.33 | 12.2 | 0.76 | 1.54 | 2.64 | 4.95 | 1.76 | 4.16 | 0.54 |
